Dicer inh = human Dicer pre-microRNA cleavage inhibition; cat-ELCCA pre-miR-21 Dicer processing, chemiluminescence; stronger effect = higher value; z-score at 25 µM; 47,000 compounds, 6% hits; AID 1347074; in the data active means z-score above about 3, passing the limit was not always enough;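 further: plate controls were vehicle for no effect and no enzyme for full effect; higher signal means more uncleaved substrate so more Dicer inhibition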
An asterisk follows results filed as active. The entries come from a sample that favours hits as a whole.

SMILES	Dicer inh
O=S(=O)(CS(=O)(=O)Oc1ccc(Cl)cc1Cl)Oc1ccc(Cl)cc1Cl	2.3
CCCCc1ccc(NCc2nc(-c3ccc(C)cc3)no2)cc1	0.17
Cc1onc(-c2ccccc2Cl)c1NC(=O)O/N=C(\N)c1ccc(Cl)cc1	0.89
COc1ccccc1Nc1cccccc1=O	2.7
CC1CCc2c(sc3nnn(CC(N)=O)c(=O)c23)C1 (centres undefined)	6.4*
Cc1nc(N(C)C)c(C#N)c(C)c1[N+](=O)[O-]	-0.48
CCOC(=O)c1noc(C)c1-c1csc(-c2ccc(Cl)cc2)n1	0.52
CC(=O)Nc1cc(-c2ccc([N+](=O)[O-])cc2)[nH]n1	-6.6
O=C(CSc1nnc2scc(-c3ccc(Cl)cc3)n12)Nc1nc(-c2ccccc2)ns1	1.7
COC(=O)c1sccc1-c1ccc(/C(C)=N/Nc2ccc(F)cc2F)o1	6.2
O=S(=O)(Nc1cccc(-c2cn3ccccc3n2)c1)c1ccc(Br)cc1	4.4*
CCOC(=O)c1cncc(C#CC(C)(C)O)c1	-0.74
O=c1c(=O)n2c(nn1CN1CCCCC1)sc1ccccc12	4.1*
COc1ccc(CN2C(=O)c3oc4ccc(C)cc4c(=O)c3C2c2ccc(O)c(OC)c2)cc1 (centres undefined)	-0.31
Cc1c(C)c(C)c(S(=O)(=O)Oc2cccnc2)c(C)c1C	3.8*
Cc1ccc(-c2nc3ccccc3o2)cc1N	-0.44
CCc1ccc(C2CC(=O)Nc3nc(N)[nH]c(=O)c32)cc1 (centres undefined)	-1.1
CCOc1ccc(Oc2coc3cc(O)ccc3c2=O)cc1	1.4
Clc1ccc(/C=N\Nc2nc3ccccc3nc2/C=C/c2cccs2)cc1	2
C#CCSc1nc(C)c(Cc2c(F)cccc2Cl)c(=O)[nH]1	0.46
O=c1cc(-c2ccccc2)nc2nc[nH]n12	1.1
O=C(CN1CCCCC1)N1c2ccccc2CCc2ccccc21	1.3
CCOC(=O)NS(=O)(=O)c1ccc(-c2cc(C(F)(F)F)n(C)n2)s1	-0.18
Cc1ccc(C2=NN3C(C2)c2ccccc2OC3c2ccncc2)cc1 (centres undefined)	6.9*
COc1ccc(OC)c(C2Nc3ccc4ccccc4c3C3=C2C(=O)CC(C)(C)C3)c1 (centres undefined)	1.9
SMILES	Dicer inh
COC1(OC)C2(Cl)C(Cl)=C(Cl)C1(Cl)[C@H]1[C@@H]2[C@@H](O)C=C[C@H]1O	-1.6
Cc1c2occ(-c3ccc4c(c3)OCO4)c2cc2c1oc(=O)c1ccccc12	0.19
COC(=O)c1ccc(Cn2nc(C)c([N+](=O)[O-])c2C)o1	1.1
O=c1c(-c2ccccc2Cl)c(C(F)(F)F)oc2c(CN3CCOCC3)c(O)ccc12	0.12
CCOC(=O)Cc1nc2ccccc2[nH]1	2.8
CCCN1C(=O)C(O)(CC(=O)c2ccc(C)s2)c2ccccc21 (centres undefined)	-0.54
Cc1cc(C)c(C#N)c(Nc2ccc(Br)cc2)n1	1.8
COC(=O)c1cscc1N1C(=O)c2nccnc2C1=O	2.3
N/C(=N/OC(=O)Nc1cccc(C(F)(F)F)c1)C1COc2ccccc2O1 (centres undefined)	-0.96
CC(C)(C)NC(=O)c1cc2nc(-c3ccc(Br)cc3)cc(C(F)(F)F)n2n1	-1.2
COc1cc2c(cc1OC)C(c1ccccc1Cl)NC(=O)C2 (centres undefined)	2.6
CCOC(=O)C(=NNc1ccccc1Cl)C(=O)OCC	-0.14
NC(=O)CN1C(=O)/C(=C\c2ccc(F)cc2)N=C1c1ccccc1	0.21
Oc1ccccc1C1CCCCC1c1ccccc1 (centres undefined)	4.7*
O=c1cc(Nc2ccccc2)cc[nH]1	-1.4
Cc1ccc(C2/C(=C(\O)c3ccc(F)cc3)C(=O)C(=O)N2Cc2cccnc2)cc1 (centres undefined)	-5.3
CNC(=S)NNC(=O)c1sc2nc(C)cc(C)c2c1N	4.6*
O=c1[nH]nc(Sc2ncc([N+](=O)[O-])s2)n1-c1ccc(OCc2ccccc2)cc1	-0.84
Cc1csc(-c2cn(C(C)C)c(=O)n(Cc3ccccc3)c2=O)n1	-0.87
Nc1c(C(=O)N/N=C/c2ccc3c(c2)OCO3)sc2nnc(-c3ccccc3)c(-c3ccccc3)c12	0.44
Cn1c(=O)c2c(ncn2CC(=O)N2CCCCC2)n(C)c1=O	0.77
CCCNC(=O)CN1C(=O)NC2NC(=O)NC21 (centres undefined)	4*
Nc1nc2ccc(CC(=O)O)cc2s1	-2.3
COc1ccc(C2C(C(=O)c3cccs3)=C(O)C(=O)N2CCCN(C)C)cc1 (centres undefined)	-0.27
Cc1onc(-c2ccccc2Cl)c1C(=O)NNc1cccc(C(F)(F)F)n1	0.23
SMILES	Dicer inh
CC(C)(C)OC(=O)/C(C#N)=C/c1ccc(Cl)cc1	1
COc1ccc(C2Nc3ccc(C)cc3-c3cc(C)nn32)c(OC)c1 (centres undefined)	0.75
COc1ccc(N2C(=O)CC(N3CCN(c4ccc(F)cc4)CC3)C2=O)cc1 (centres undefined)	0.06
CCCCCc1c(O)nc(SCCN(C)C)[nH]c1=O	1.2
O=C1c2cccc3cccc(c23)C(=O)N1c1nc2ccccc2[nH]1	-0.77
COc1cc(C2Nc3ccccc3NC3=C2C(=O)CC(c2ccccc2)C3)cc(Cl)c1O (centres undefined)	3.2*
Cc1nnsc1C(=O)O/N=C(/N)COc1ccc(C2SCCS2)cc1	2.2
Cc1noc(C)c1-c1nc(CSc2n[nH]c(=O)n2-c2cccnc2)no1	-0.12
O=C(NCCN1CCOCC1)c1cc2nc3c(c(C(F)(F)F)n2n1)CCc1ccccc1-3	4.3*
CCCCOC(=O)C1=C(C)NC2=C(C(=O)CC(C)(C)C2)C1c1ccc(OC)cc1 (centres undefined)	-0.08
O=C1C=C(NCCc2ccccc2)CC(c2ccco2)C1 (centres undefined)	5.7*
CC1=C(C(=O)OC(C)C)C(c2sccc2C)n2c(nc3ccccc32)N1 (centres undefined)	3.5*
O=C1c2cccc3c(Sc4ccccc4)ccc(c23)C(=O)N1Cc1ccccc1	5.2*
CCOC(=O)c1c(C)oc2ccc(OCc3ccc(Br)cc3)cc12	0.4
O=C(O)c1ccc(Br)s1	-0.34
CN(C)c1ccc(-c2nc3ccccc3c(=O)[nH]2)c(Cl)c1	-0.76
CCC(Sc1nnc2c3ccccc3n(C)c2n1)C(=O)Nc1nnc(C)s1 (centres undefined)	-0.49
CCOC(=O)c1c(C)n(C)c2cc(-c3ccc(C)cc3)c(O)cc12	2
Cn1c2c(c(=O)n(C)c1=O)CN(C1CC1)CN2	-1.8
O=c1oc(-c2ccc(Br)cc2)nc2scc(-c3cccs3)c12	0.83
CCOc1ccc(C(Nc2cc(C)ccn2)c2ccc3cccnc3c2O)cc1OC (centres undefined)	5.2*
O=C(O)c1cccc2cccc(Sc3cccc4ccccc34)c12	0.88
Cc1cc(NC(=O)CC2(CC(=O)O)CCCC2)n(C)n1	3.4*
Cc1ccc2nc(Nc3nc(C)cc(=O)[nH]3)nc(C)c2c1	0.87
Cc1ccnc(Nc2nc(-c3c(C)nc4cc(C)ccn34)cs2)c1	5.6*
SMILES	Dicer inh
OC(CNC1CCN(Cc2ccccc2)CC1)COc1ccc2c(c1)OCO2 (centres undefined)	-0.56
Cn1ncc2c(N/N=C/c3ccc(Cl)cc3)ncnc21	1.2
O=c1c(Cl)c(O)c2ccccc2n1Cc1ccccc1	0.61
CSc1ccc(/C=N/Nc2ccc(Cl)cc2Cl)s1	5.2
CN(C)c1ccc(-n2nnnc2SCC(=O)Nc2ccc(OC(F)(F)F)cc2)cc1	-0.39
N#Cc1cnn(-c2ccccc2)c1NC(=O)CSc1nnc(-c2ccc(Cl)cc2)o1	-0.2
CC(C)C12CN3CC(C(C)C)(CN(C1)C3c1ccc(O)cc1O)C2=O (centres undefined)	5.7*
CCOC(=O)CSc1nc(C)c2cc(C)c(C)cc2n1	2.4

Bioassay records: PubChem BioAssay, Center for Chemical Genomics, University of Michigan
